# From the supplement of paper PMC9801561
# ± gives the standard deviation of the averaged measurements.
# Experiments:
# [1] = system: Escherichia coli Nissle 1917; assay: area under OmniLog respiration curve over 48 h (OmniLog units x h); higher = more growth / nutrient utilisation; extreme values may be limits of the assay; conditions: incubation: 48 h, 37 °C
# [2] = system: Escherichia coli Nissle 1917; assay: DuctApe activity index of respiration/growth curve (0 no growth to 9 maximum) (index 0-9); higher = more growth / nutrient utilisation, active = 3 or more; extreme values may be limits of the assay; conditions: incubation: 48 h, 37 °C
# [3] = nutrient role: C-Source, amino acid
# [4] = nutrient role: sole nitrogen source (pyruvate carbon)
# [5] = nutrient role: C-Source, carbohydrate
# [6] = nutrient role: sole sulfur source (pyruvate carbon)
# [7] = nutrient role: sole phosphorus source (pyruvate carbon)
# [8] = nutrient role: C-Source, carboxylic acid
# 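Wherever DuctApe activity index of respiration/growth curve (0 no growth to 9 maximum) is given: biolog PM4 phosphorus and sulfur plates, tetrazolium violet dye reduction read in the OmniLog every 15 min, kinetic curves scored by DuctApe, each plate run in triplicate.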
smiles,measurement,setting,value
O=C1CC[C@@H](C(=O)O)N1 [L-Pyroglutamic acid],area under OmniLog respiration curve,[1]; [3],6.07 ± 1.2
same,area under OmniLog respiration curve,[1]; [4],4.72
same,DuctApe activity index,[2]; [3],0 (inactive)
same,DuctApe activity index,[2]; [4],0 (inactive)
C[C@H](N)C(=O)NCC(=O)O,area under OmniLog respiration curve,[1]; [3],7280 ± 620
same,area under OmniLog respiration curve,[1]; [4],8020 ± 1200
same,DuctApe activity index,[2]; [3],7.67 (active)
same,DuctApe activity index,[2]; [4],8 (active)
CC(=O)N[C@@H]1C(O)O[C@H](CO)[C@@H](O)[C@@H]1O (stereo partly drawn) [N-Acetyl-D-Mannosamine],area under OmniLog respiration curve,[1]; [5],7300 ± 450
same,area under OmniLog respiration curve,[1]; [4],1040 ± 740
same,DuctApe activity index,[2]; [5],7.67 (active)
same,DuctApe activity index,[2]; [4],2.33 (inactive)
N[C@@H](CS)C(=O)O [L-Cysteine],area under OmniLog respiration curve,[1]; [4],9700 ± 1400
same,area under OmniLog respiration curve,[1]; [6],7230 ± 260
same,DuctApe activity index,[2]; [4],8.67 (active)
same,DuctApe activity index,[2]; [6],7.33 (active)
CC(=O)N[C@H]1C(O)O[C@H](CO)[C@H](O)[C@@H]1O (stereo partly drawn) [N-Acetyl-D-Galactosamine],area under OmniLog respiration curve,[1]; [5],8120 ± 580
same,area under OmniLog respiration curve,[1]; [4],992 ± 1000
same,DuctApe activity index,[2]; [5],8 (active)
same,DuctApe activity index,[2]; [4],2.33 (inactive)
C[C@@H](N)C(=O)O [D-Alanine],area under OmniLog respiration curve,[1]; [3],7620 ± 460
same,area under OmniLog respiration curve,[1]; [4],6690 ± 1200
same,DuctApe activity index,[2]; [3],8 (active)
same,DuctApe activity index,[2]; [4],7.33 (active)
N[C@@H](CO)C(=O)O [L-Serine],area under OmniLog respiration curve,[1]; [3],8500 ± 700
same,area under OmniLog respiration curve,[1]; [4],7360 ± 1300
same,DuctApe activity index,[2]; [3],8.67 (active)
same,DuctApe activity index,[2]; [4],8 (active)
N[C@H](CC(=O)O)C(=O)O [D-Aspartic acid],area under OmniLog respiration curve,[1]; [3],48 ± 53
same,area under OmniLog respiration curve,[1]; [4],4.72
same,DuctApe activity index,[2]; [3],0.667 (inactive)
same,DuctApe activity index,[2]; [4],0 (inactive)
NCCCC[C@H](N)C(=O)O [L-Lysine],area under OmniLog respiration curve,[1]; [3],10.5 ± 10
same,area under OmniLog respiration curve,[1]; [4],301 ± 240
same,DuctApe activity index,[2]; [3],0 (inactive)
same,DuctApe activity index,[2]; [4],1 (inactive)
O=c1[nH]cnc2c1ncn2[C@@H]1O[C@H](CO)[C@@H](O)[C@H]1O [Inosine],area under OmniLog respiration curve,[1]; [5],9540 ± 290
same,area under OmniLog respiration curve,[1]; [4],24.8 ± 35
same,DuctApe activity index,[2]; [5],9 (active)
same,DuctApe activity index,[2]; [4],0 (inactive)
Cc1cn([C@H]2C[C@H](O)[C@@H](CO)O2)c(=O)[nH]c1=O [Thymidine],area under OmniLog respiration curve,[1]; [5],9560 ± 710
same,area under OmniLog respiration curve,[1]; [4],4.72
same,DuctApe activity index,[2]; [5],8.67 (active)
same,DuctApe activity index,[2]; [4],0 (inactive)
OCC1OC(OC2C(CO)OC(O)C(O)C2O)C(O)C(O)C1O [D-Cellobiose],area under OmniLog respiration curve,[1]; [5],963 ± 760
same,DuctApe activity index,[2]; [5],1.33 (inactive)
N[C@@H](Cc1c[nH]c2ccccc12)C(=O)O [L-Tryptophan],area under OmniLog respiration curve,[1]; [4],3670 ± 1500
same,DuctApe activity index,[2]; [4],4.67 (active)
O=C(O)C(O)COP(=O)(O)O [D-3-Phospho-Glyceric acid],area under OmniLog respiration curve,[1]; [7],9300 ± 690
same,DuctApe activity index,[2]; [7],8.67 (active)
O=S1(=O)CCCC1 [Tetramethylene Sulfone],area under OmniLog respiration curve,[1]; [6],615 ± 500
same,DuctApe activity index,[2]; [6],0 (inactive)
CC(=O)C(=O)O [Pyruvic acid],area under OmniLog respiration curve,[1]; [8],9610 ± 520
same,DuctApe activity index,[2]; [8],9 (active)
OC[C@H]1O[C@H](OC[C@H]2OC(O)[C@H](O)[C@@H](O)[C@@H]2O)[C@H](O)[C@@H](O)[C@H]1O (stereo partly drawn) [D-Melibiose],area under OmniLog respiration curve,[1]; [5],7880 ± 1000
same,DuctApe activity index,[2]; [5],7.67 (active)
OC[C@@H](O)[C@@H](O[C@H]1O[C@H](CO)[C@@H](O)[C@H](O)[C@H]1O)[C@H](O)[C@@H](O)CO [Maltitol],area under OmniLog respiration curve,[1]; [5],4.72
same,DuctApe activity index,[2]; [5],0 (inactive)
OC[C@@]12OC[C@@H](O1)[C@@H](O)[C@@H](O)[C@@H]2O [Sedoheptulosan],area under OmniLog respiration curve,[1]; [5],201 ± 160
same,DuctApe activity index,[2]; [5],1.33 (inactive)
O=CC(=O)O [Glyoxylic acid],area under OmniLog respiration curve,[1]; [8],5490 ± 480
same,DuctApe activity index,[2]; [8],7 (active)
Nc1cc[nH]c(=O)n1 [Cytosine],area under OmniLog respiration curve,[1]; [4],5890 ± 1100
same,DuctApe activity index,[2]; [4],7 (active)
OC[C@H]1O[C@@](CO)(O[C@H]2O[C@H](CO)[C@@H](O)[C@H](O)[C@H]2O)[C@@H](O[C@H]2O[C@H](CO)[C@@H](O)[C@H](O)[C@H]2O)[C@@H]1O [D-Melezitose],area under OmniLog respiration curve,[1]; [5],106 ± 150
same,DuctApe activity index,[2]; [5],1 (inactive)
N[C@@H](CCO)C(=O)O [L-Homoserine],area under OmniLog respiration curve,[1]; [3],4.72
same,area under OmniLog respiration curve,[1]; [4],546 ± 600
same,DuctApe activity index,[2]; [3],0 (inactive)
same,DuctApe activity index,[2]; [4],1.33 (inactive)
O=C(CO)[C@@H](O[C@H]1O[C@H](CO)[C@@H](O)[C@H](O)[C@H]1O)[C@H](O)[C@H](O)CO [Turanose],area under OmniLog respiration curve,[1]; [5],532 ± 350
same,DuctApe activity index,[2]; [5],0.333 (inactive)
C[C@H](N)C(=O)N[C@@H](CC(=O)O)C(=O)O,area under OmniLog respiration curve,[1]; [4],9150 ± 1000
same,DuctApe activity index,[2]; [4],8.67 (active)
NCCOP(=O)(O)O [O-Phosphoryl-Ethanolamine],area under OmniLog respiration curve,[1]; [7],8740 ± 290
same,DuctApe activity index,[2]; [7],8.67 (active)
CCCCCN [N-Amylamine],area under OmniLog respiration curve,[1]; [4],12.9 ± 14
same,DuctApe activity index,[2]; [4],0 (inactive)
CCCCCC(=O)O [Caproic acid],area under OmniLog respiration curve,[1]; [8],4.72
same,DuctApe activity index,[2]; [8],0 (inactive)
C[C@@H]1OC(O)[C@H](O)[C@H](O)[C@H]1O (stereo partly drawn) [L-Rhamnose],area under OmniLog respiration curve,[1]; [5],6960 ± 610
same,DuctApe activity index,[2]; [5],7.33 (active)
O=C(O)CC(=O)O [Malonic acid],area under OmniLog respiration curve,[1]; [8],4.72
same,DuctApe activity index,[2]; [8],0 (inactive)
NCCN [Ethylenediamine],area under OmniLog respiration curve,[1]; [4],4.72
same,DuctApe activity index,[2]; [4],0 (inactive)
Nc1ccn([C@@H]2O[C@H](COP(=O)(O)O)[C@@H](O)[C@H]2O)c(=O)n1 [Cytidine 5`-Monophosphate],area under OmniLog respiration curve,[1]; [7],8880 ± 960
same,DuctApe activity index,[2]; [7],8.67 (active)
COC(=O)CCC(=O)O [Mono-Methylsuccinate],area under OmniLog respiration curve,[1]; [8],1170 ± 950
same,DuctApe activity index,[2]; [8],1.33 (inactive)
Nc1nc2c(ncn2[C@@H]2O[C@H](COP(=O)(O)O)[C@@H](O)[C@H]2O)c(=O)[nH]1 [Guanosine 5`-Monophosphate],area under OmniLog respiration curve,[1]; [7],9210 ± 900
same,DuctApe activity index,[2]; [7],8.67 (active)
NCC(=O)O [Glycine],area under OmniLog respiration curve,[1]; [3],4.72
same,area under OmniLog respiration curve,[1]; [4],4420 ± 1100
same,DuctApe activity index,[2]; [3],0 (inactive)
same,DuctApe activity index,[2]; [4],6 (active)
Nc1ncnc2c1ncn2[C@@H]1O[C@H](CO)[C@@H](OP(=O)(O)O)[C@H]1O [Adenosine 3`-Monophosphate],area under OmniLog respiration curve,[1]; [7],9700 ± 640
same,DuctApe activity index,[2]; [7],9 (active)
CC[C@H](C)[C@H](N)C(=O)O [L-Isoleucine],area under OmniLog respiration curve,[1]; [3],11.5 ± 6.6
same,area under OmniLog respiration curve,[1]; [4],64.6 ± 81
same,DuctApe activity index,[2]; [3],0 (inactive)
same,DuctApe activity index,[2]; [4],1 (inactive)
CSCC[C@H](NC(=O)CN)C(=O)O,area under OmniLog respiration curve,[1]; [4],5710 ± 1300
same,area under OmniLog respiration curve,[1]; [6],5820 ± 90
same,DuctApe activity index,[2]; [4],7 (active)
same,DuctApe activity index,[2]; [6],7 (active)
OC[C@@H](O)[C@H](O)[C@@H](O)CO [Xylitol],area under OmniLog respiration curve,[1]; [5],4.72
same,DuctApe activity index,[2]; [5],0 (inactive)
O=C(O)[C@@H](O)[C@@H](O)[C@H](O)[C@@H](O)C(=O)O [D-Saccharic acid],area under OmniLog respiration curve,[1]; [8],9150 ± 780
same,DuctApe activity index,[2]; [8],8.67 (active)
OC[C@H]1O[C@@H](O[C@@H]2[C@@H](CO)OC(O)(CO)[C@H]2O)[C@H](O)[C@@H](O)[C@H]1O (mixture of isomers) [Lactulose],area under OmniLog respiration curve,[1]; [5],8170 ± 840
same,DuctApe activity index,[2]; [5],8 (active)
